In test [1] the target is T1, Serine/threonine-protein kinase TBK1 (Homo sapiens) (UniProt Q9UHD2).
T1 sequence (whole entry): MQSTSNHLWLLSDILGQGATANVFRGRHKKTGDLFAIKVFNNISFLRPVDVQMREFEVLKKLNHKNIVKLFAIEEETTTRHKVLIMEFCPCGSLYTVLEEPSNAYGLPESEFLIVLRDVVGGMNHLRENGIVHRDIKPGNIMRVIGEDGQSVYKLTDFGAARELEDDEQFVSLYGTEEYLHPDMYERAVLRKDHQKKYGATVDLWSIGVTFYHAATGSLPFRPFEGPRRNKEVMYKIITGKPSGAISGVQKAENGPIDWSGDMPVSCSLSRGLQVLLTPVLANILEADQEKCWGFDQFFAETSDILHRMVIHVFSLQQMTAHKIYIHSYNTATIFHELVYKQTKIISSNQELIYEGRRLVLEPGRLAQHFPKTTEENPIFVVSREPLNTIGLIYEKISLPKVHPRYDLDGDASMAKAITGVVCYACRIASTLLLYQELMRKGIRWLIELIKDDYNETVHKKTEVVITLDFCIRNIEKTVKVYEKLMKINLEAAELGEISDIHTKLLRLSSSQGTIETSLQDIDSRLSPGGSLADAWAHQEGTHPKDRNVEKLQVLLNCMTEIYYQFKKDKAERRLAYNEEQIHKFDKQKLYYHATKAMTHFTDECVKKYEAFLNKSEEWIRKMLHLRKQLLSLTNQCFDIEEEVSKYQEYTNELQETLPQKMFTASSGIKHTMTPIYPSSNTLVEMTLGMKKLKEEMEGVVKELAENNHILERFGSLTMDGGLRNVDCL
The following applies: at 10 µM.

The target in test [2] is T2, TGF-beta receptor type-1 (Homo sapiens) (UniProt P36897).
T2 sequence (whole entry): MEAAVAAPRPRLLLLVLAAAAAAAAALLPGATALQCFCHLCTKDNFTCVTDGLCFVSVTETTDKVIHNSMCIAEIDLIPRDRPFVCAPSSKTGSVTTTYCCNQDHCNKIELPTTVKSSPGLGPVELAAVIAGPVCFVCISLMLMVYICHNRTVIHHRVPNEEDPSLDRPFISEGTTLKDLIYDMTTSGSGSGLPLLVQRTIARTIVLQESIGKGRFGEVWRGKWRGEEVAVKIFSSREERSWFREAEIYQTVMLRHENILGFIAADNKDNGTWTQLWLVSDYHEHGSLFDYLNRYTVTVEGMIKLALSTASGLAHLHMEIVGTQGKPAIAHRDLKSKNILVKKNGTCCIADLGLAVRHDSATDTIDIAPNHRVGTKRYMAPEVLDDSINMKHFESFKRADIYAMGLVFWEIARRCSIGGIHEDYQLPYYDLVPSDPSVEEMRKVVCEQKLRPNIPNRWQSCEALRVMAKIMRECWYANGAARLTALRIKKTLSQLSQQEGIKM
Particulars: at 1 µM.

Test [3] deals with T2, TGF-beta receptor type-1 (Homo sapiens). The following applies: at 10 µM.
For test [4], the target named is Insulin-like growth factor 1 receptor (Homo sapiens) (UniProt P08069). The following applies: at 1 µM.
Test [5] shares this target. The following applies: at 10 µM.
Test [6] has as its target T3, Inhibitor of nuclear factor kappa-B kinase subunit alpha (Homo sapiens) (UniProt O15111).
T3 sequence (whole entry): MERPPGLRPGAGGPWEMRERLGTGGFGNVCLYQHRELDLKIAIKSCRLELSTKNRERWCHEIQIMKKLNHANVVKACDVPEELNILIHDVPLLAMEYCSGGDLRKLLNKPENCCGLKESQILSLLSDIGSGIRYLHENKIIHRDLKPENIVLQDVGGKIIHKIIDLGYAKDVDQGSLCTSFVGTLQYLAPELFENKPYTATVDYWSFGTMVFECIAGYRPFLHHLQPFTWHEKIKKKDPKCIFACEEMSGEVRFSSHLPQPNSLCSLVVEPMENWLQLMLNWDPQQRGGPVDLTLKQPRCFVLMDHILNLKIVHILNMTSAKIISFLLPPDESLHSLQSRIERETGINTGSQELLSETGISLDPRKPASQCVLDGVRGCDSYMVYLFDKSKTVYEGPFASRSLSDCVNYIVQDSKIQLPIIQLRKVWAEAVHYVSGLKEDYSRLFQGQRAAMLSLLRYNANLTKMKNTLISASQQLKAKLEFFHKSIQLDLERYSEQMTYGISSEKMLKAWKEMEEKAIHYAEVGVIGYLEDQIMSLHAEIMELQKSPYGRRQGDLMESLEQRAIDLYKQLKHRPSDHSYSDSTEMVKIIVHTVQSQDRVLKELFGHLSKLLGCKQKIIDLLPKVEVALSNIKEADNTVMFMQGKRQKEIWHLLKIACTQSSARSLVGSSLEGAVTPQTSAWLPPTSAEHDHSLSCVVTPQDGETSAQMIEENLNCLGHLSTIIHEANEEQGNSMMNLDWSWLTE
Particulars: at 1 µM.

In test [7] the target is T3, Inhibitor of nuclear factor kappa-B kinase subunit alpha (Homo sapiens). Particulars: at 10 µM.
Test [8] addresses T4, Inhibitor of nuclear factor kappa-B kinase subunit beta (Homo sapiens) (UniProt O14920).
T4 sequence (whole entry): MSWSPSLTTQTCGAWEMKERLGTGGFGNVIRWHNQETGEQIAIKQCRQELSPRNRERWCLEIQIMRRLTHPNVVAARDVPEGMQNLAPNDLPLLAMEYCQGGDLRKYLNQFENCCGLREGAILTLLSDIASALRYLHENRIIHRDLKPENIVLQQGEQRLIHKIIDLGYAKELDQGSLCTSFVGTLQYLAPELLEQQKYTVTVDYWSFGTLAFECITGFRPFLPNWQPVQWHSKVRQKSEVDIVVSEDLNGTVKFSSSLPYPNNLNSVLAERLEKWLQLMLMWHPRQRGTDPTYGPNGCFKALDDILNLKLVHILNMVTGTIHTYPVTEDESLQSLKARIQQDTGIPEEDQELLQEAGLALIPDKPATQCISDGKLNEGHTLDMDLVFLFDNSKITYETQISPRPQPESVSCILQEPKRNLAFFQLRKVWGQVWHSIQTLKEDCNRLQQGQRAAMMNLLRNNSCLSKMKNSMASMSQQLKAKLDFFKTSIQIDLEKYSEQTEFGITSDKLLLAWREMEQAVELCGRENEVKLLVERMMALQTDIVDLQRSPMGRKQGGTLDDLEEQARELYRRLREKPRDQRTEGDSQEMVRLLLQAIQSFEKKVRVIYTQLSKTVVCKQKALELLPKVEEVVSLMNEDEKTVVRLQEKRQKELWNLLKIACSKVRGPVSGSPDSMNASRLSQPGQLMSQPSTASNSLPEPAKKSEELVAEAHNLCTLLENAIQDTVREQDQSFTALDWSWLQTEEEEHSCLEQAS
Particulars: at 1 µM.

The target of test [9] is T4, Inhibitor of nuclear factor kappa-B kinase subunit beta (Homo sapiens). Particulars: at 10 µM.
Test [10] has as its target Insulin receptor (Homo sapiens) (UniProt P06213). The following applies: at 1 µM.

One may read the residual activity as the signal under treatment as a percentage of the control signal.

Chain of Insulin-like growth factor 1 receptor (Homo sapiens) (P08069 31-736 limits assumed): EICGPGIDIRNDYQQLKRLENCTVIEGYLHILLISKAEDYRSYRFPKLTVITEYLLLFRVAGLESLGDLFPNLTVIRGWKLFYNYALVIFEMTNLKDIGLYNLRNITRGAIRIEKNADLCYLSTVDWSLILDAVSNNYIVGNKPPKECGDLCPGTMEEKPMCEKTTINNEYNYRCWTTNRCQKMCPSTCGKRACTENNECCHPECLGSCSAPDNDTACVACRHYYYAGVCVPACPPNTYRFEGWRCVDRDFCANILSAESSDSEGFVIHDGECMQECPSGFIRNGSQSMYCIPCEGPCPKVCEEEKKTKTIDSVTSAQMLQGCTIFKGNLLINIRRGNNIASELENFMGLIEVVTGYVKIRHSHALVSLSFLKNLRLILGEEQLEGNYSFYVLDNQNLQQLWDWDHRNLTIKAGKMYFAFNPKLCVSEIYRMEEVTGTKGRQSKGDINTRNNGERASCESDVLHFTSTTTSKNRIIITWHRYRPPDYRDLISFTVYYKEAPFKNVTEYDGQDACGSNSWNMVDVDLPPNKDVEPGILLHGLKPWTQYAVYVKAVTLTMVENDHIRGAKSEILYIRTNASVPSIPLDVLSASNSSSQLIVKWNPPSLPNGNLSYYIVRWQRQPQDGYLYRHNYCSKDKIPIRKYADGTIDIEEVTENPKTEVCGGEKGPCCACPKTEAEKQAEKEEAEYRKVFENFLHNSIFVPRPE
Chain of Insulin-like growth factor 1 receptor (Homo sapiens) (P08069 741-1367 limits assumed): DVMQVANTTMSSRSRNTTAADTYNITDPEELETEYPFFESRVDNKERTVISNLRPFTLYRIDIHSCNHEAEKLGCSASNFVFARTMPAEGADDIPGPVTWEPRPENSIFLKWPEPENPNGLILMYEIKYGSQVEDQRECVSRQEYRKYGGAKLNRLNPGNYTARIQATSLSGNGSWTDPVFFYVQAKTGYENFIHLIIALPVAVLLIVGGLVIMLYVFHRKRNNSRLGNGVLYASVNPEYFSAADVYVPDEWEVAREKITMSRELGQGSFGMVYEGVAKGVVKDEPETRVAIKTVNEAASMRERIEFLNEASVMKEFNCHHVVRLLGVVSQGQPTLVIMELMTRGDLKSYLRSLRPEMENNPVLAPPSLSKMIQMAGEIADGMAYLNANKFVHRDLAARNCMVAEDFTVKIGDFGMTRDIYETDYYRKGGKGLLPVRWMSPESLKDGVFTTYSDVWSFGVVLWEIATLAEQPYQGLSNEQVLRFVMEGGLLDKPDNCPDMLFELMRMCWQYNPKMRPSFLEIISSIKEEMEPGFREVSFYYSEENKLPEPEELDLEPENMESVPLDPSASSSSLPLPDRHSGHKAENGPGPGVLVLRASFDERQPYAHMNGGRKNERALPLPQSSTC
Chain of Insulin receptor (Homo sapiens) (P06213 28-758 limits assumed): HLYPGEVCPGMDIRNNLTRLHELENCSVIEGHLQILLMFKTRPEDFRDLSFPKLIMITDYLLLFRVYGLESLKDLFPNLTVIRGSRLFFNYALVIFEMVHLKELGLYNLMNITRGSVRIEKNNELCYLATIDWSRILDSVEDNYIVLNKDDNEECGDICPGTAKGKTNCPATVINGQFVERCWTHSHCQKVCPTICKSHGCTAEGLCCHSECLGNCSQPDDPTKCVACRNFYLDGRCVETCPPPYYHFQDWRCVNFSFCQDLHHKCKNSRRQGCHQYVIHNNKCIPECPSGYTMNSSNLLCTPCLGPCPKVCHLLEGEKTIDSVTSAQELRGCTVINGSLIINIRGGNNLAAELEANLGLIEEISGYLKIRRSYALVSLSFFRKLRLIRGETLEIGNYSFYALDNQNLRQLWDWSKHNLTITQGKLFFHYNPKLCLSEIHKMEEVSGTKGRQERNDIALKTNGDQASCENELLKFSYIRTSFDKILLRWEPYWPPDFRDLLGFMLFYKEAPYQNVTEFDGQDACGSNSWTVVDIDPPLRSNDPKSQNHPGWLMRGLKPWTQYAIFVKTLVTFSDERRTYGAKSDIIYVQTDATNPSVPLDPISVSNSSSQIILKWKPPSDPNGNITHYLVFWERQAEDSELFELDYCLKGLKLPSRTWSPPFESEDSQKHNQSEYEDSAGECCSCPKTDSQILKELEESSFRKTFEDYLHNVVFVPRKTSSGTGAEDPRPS
Chain of Insulin receptor (Homo sapiens) (P06213 763-1382 limits assumed): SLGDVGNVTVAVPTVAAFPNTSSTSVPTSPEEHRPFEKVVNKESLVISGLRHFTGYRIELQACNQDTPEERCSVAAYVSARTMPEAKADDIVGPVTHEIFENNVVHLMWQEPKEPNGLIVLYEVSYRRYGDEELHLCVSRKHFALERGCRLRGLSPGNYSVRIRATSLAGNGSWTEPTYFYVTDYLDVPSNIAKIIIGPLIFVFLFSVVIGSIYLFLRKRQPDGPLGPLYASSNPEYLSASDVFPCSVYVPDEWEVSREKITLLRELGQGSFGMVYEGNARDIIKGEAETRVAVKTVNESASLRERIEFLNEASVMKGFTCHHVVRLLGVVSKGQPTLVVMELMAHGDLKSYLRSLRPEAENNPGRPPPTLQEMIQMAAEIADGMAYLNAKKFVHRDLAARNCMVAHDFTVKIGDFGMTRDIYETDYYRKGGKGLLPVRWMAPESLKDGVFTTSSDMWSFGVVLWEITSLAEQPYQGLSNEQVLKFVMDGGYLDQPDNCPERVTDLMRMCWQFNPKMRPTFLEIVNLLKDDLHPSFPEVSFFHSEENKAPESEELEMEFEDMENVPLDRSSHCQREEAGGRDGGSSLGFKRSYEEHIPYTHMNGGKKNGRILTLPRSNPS

Consider `Cc1nc2cc3nc(-c4cccs4)cnc3cc2n1C`, for which the residual activity in test [1] was determined as 87%; in [2], 98%; in [3], 118%; in test [4] it was 115%; in [5], 106%; in [6], 125%. Further, the residual activity was 106% in test [7], 106% in test [8], 106% in [9] and 117% in [10].

For the origin of these results see ChEMBL document CHEMBL2218924, “A broad activity screen in support of a chemogenomic map for kinase signalling research and drug discovery” (Biochem J, 2013).
